Data: PubChem BioAssay AID593 (National Center for Advancing Translational Sciences (NCATS), 2007)
Screen size: about 59,000 compounds; about 540 (0.92%) were called active. Not shown: some 33% with an inconclusive outcome. Cut-off read from the data, not from the text of the source: active = max fluorescein-equivalent concentration above about 10 nM; inconclusive = between about 1.1 nM and that limit; inactive = weaker than that. This excerpt belongs to a sample that is enriched for actives.

experiment: qHTS Assay for Spectroscopic Profiling in Fluorescein Spectral Region; details: Compound autofluorescence, 480/540 nm; max fluorescein-equivalent concentration: hits give high values; outcome: fluorescein-equivalent
Source text: NIH Molecular Libraries Screening Centers Network [MLSCN]
NIH Chemical Genomics Center [NCGC]
Occasionally, the artifactual effect may originate from the compound's own spectral or other biophysical properties which generally tend to track its assay concentration. Pre-screening/profiling the library with respect to the compounds' spectral properties should help one exclude false positives early on. While the most informative fluorescent profiling data set is obtained by performing a full excitation and emission scan of each well by using a monochromator-based plate reader, such an approach is practical only on a very limited scale as scanning each well requires long time. An alternative approach, applied here, is to perform plate reader scans using selected excitation and emission wavelength pairs to generate a multidimensional relational database that correlates compound concentration and the respective relative fluorescence intensity at a given wavelength set. A standard curve of fluorescein present on each plate as six-point concentration series, was used to compute a normalized fluorescence response, termed dye-equivalent concentration, for each compound at each concentration.
NCGC Assay Protocol Summary:
100 mM Tris buffer, pH 8.0
The wells in columns 1 through 4 of a Kalypsys polypropylene 1536-well compound plate were filled with standard solutions of fluorophore corresponding to the spectral region of interest. Solutions of Fluorescein were placed in the following wells: Q1, R1: 3 mM, Q2, R2: 300 uM, Q3, R3: 30 uM, Q4, R4: zero (DMSO), S1, T1: 3 uM, S2, T2: 900 nM, S3, T3: 300 nM, S4, T4: zero (DMSO).
Six uL of buffer were dispensed to 1536-well Greiner black plates. Compounds and dye standards (23 nL) were transferred via Kalypsys PinTool. The plates were incubated for 15 min at room temperature, and then read on ViewLux (Perkin-Elmer) High-throughput CCD imager using 480 nm and 540 nm excitation and emission filter set.
Keywords: NIH Roadmap, MLSCN, MLI, MLSMR, qHTS, NCGC, Fluorescein, Fluorescent Profiling.

Max fluorescein-equivalent concentration, active:
CC[N+](C)(CC)CCC[n+]1c(-c2ccccc2)c2cc(N)ccc2c2ccc(N)cc21 18 nM
Cc1ccc(S(=O)(=O)C(C#N)c2nc3ccccc3nc2N2CCCC2)cc1C (centres undefined) 14 nM
CCN(CC)c1ccc2oc(=O)c(C)nc2c1 140 nM
CN(c1ccccc1)c1ccc(/C=c2\s/c(=C(/C#N)C(=O)C(C)(C)C)n(Cc3ccco3)c2=O)cc1 34 nM
Nc1ccc2c3c(cccc13)C(=O)NC2=O 2000 nM
CCOC(=O)N1CC=C2C(C#N)=C(N)C(C#N)(C#N)[C@H](c3cccs3)[C@H]2C1 12 nM
COc1ccc2oc(=O)c(C(=O)O)cc2c1 19 nM

Max fluorescein-equivalent concentration, inactive:
COc1cc(OC)cc(C(=O)Nc2ccc(-c3nc4ccccc4o3)c(O)c2)c1
Clc1ccc(C=Nc2ccc3c(c2)Cc2ccccc2-3)c(Cl)c1
CCCCC(=O)Nc1ccc(C(=O)NCCCn2ccnc2)cc1
CCn1c(COc2cccc(OC)c2)nnc1SCC(=O)N1CCOCC1
O=C(O)C1CC=C(Cl)CC1C(=O)NCc1ccccc1 (centres undefined)
c1ccc(CSCCc2ccncc2)cc1
CN1CCN(CC(=O)C23CC4CC(CC(C4)C2)C3)CC1
CCOc1ccc(NS(=O)(=O)c2ccc(OCC(=O)NCCCOC)cc2)cc1
COCCNC(=O)C(C#N)c1nc2ccccc2nc1N1CCN(Cc2ccc3c(c2)OCO3)CC1 (centres undefined)
COc1ccccc1CCn1c(=O)c(-c2cn(C)c3ccccc23)nc2cncnc21
COc1ccc(-c2cc(C(F)(F)F)nc(SCCC(=O)NCc3ccco3)n2)cc1
O=c1[nH]c(=O)n([C@H]2C[C@H](O)[C@H](CO)O2)cc1Br
CC(=O)/C(=N\N=C(N)N)c1ccccc1
CC(=NC1CCN(Cc2ccccc2)CC1)c1c(O)[nH]c(=O)[nH]c1=O
C[C@H]1O[C@@H](CC(=O)O)Cc2c1c(O)c1c(O)cc(-c3cc(=O)c4c(=O)c5c(c(=O)c=4c3=O)C[C@H](CC(=O)O)O[C@@H]5C)c(O)c1c2O
COCCn1c(=O)c(CCc2ccccc2)nc2cncnc21
CN1CCC2(CC1)CCN(S(=O)(=O)c1ccccc1)CC2
CC(C)NC(=O)N1CC[C@@]2(CCCN(C(=O)c3cccn3C)C2)C1
CCCCOc1ccccc1/C=c1/sc2nc(-c3oc4ccccc4c3C)nn2c1=O
CCOC(=O)c1csc(NC(=O)c2ccc(S(=O)(=O)N3CCCC3)cc2)n1
O=c1[nH]nc(Cc2ccccn2)c2ccccc12
COCCn1c(=O)c(-c2cccc(F)c2)nc2cncnc21
Oc1ccccc1CNCc1ccccc1O
CC(C)CC(=O)N=C1SC2CS(=O)(=O)CC2N1CCc1ccccc1 (centres undefined)
Cc1ccc2nc(NCCCNC(=O)c3cnccn3)c(C#N)cc2c1
O=C(N1CCOCC1)N1CCOCC1
CN1C(=O)C[C@H](c2ccccc2)C1=O
CC(Sc1nc2ccccc2c(=O)n1Cc1ccco1)C(=O)c1ccccc1 (centres undefined)
CC(C)CNC(=O)C1CCCN(S(=O)(=O)c2ccc(-n3cnnn3)cc2)C1 (centres undefined)
CCCOc1ccccc1-c1nc(SCCC(=O)O)n[nH]1
CNC(=O)c1cc2c(ccc3ccccc32)oc1=N
CC(=O)c1ccc(NC(=O)N[C@@H](Cc2ccccc2)C(=O)O)cc1
O=c1c(-c2cccs2)nc2cnc(Oc3ccccc3)nc2n1-c1ccccc1
CCCCCCn1c(CN2CCCC(C)C2)nc2c1c(=O)n(C)c(=O)n2C (centres undefined)
COc1ccc(C(=O)N2CCC[C@@]3(CCN(C(=O)NC(C)C)C3)C2)cc1
CCOC(=O)c1cc2n(c1C)-c1ccccc1C2=O
CC(C)c1ccc(-c2nn[nH]n2)cc1
N=c1c2c3c(sc2ncn1N)CCCCC3
COc1ccc(OCC(=O)OCC(=O)Nc2ccc(S(=O)(=O)N3CCCCC3)cc2)cc1
CCCn1c(SCC(=O)Nc2cccc(C(=O)OCC)c2)nnc1-c1ccoc1C
COc1ccc2nc(NC3=NCN(CC4CCCO4)CN3)nc(C)c2c1 (centres undefined)
CN(C)CCCn1c2ccccc2c2cnccc21
COc1cccc(-c2cc(NCCc3c[nH]c4ccc(OC)cc34)ncn2)c1
CS(=O)(=O)N(C(=O)NC(=O)NC1CCS(=O)(=O)C1)C1CCCCC1 (centres undefined)
CCON=C1C(C)(C)C(C)(C)C(C)(C)C1(C)C
CN1CCN(C(=O)c2ccc(NS(=O)(=O)c3ccccc3)cc2)CC1
CCN(CC)S(=O)(=O)c1cccc(C(=O)Nc2cc(C)nn2-c2nc(C)cc(C)n2)c1
Cc1ccc2nc(CC(=O)c3ccc4ccccc4c3)c(=O)[nH]c2c1
Cc1ccc(C(=O)NCC(=O)O)cc1S(=O)(=O)N1CCCCC1
CCOC(=O)c1sc(NC(=O)c2cc(S(=O)(=O)N3CCOCC3)ccc2C)nc1C
CC(=O)c1cc(C#N)c(SCC(=O)C(C)(C)C)nc1C
COc1ccc(-c2c3c(=O)n(C)c(=O)n(C)c3cn2NC(C)=O)cc1
NC(=O)C1CCN(C(=O)c2ccc(C(F)(F)F)cc2)CC1
CN(C)CCSS(=O)(=O)O
COc1cc(NS(=O)(=O)c2ccc(NC(C)=O)cc2)cc(OC)c1
COc1ccccc1Cc1nc(-c2ccc(C)cc2)no1
Clc1ccc(C(c2ccc(Cl)cc2)n2cc[n+](C[C@@H](OCc3ccc(Cl)cc3Cl)c3ccc(Cl)cc3Cl)c2)cc1
COc1ccc(-c2nc3cnc(Oc4ccccc4)nc3n(Cc3cccs3)c2=O)cc1
Cc1ccccc1-c1nc(N(C)Cc2ccco2)c2ccccc2n1
Cc1cc2c(cc1C)NC1=C(N2)O[C@H](c2c[nH]c3ccc(COc4ccccc4)cc23)C1=O
COCCn1c(=O)c(C)nc2cnc(N(C)C)nc21
O=c1cc(-c2ccc(O)c(O)c2)oc2cccc(O)c12
CCOC(=O)c1cc2sccc2n1Cc1ccc(C#N)cc1
CCN(CC)S(=O)(=O)c1ccc2nc(CSc3nnnn3-c3ccc(O)cc3)[nH]c2c1
CCOCC(=O)Nc1cc(OC)c(Cl)cc1OC
COc1ccc(OC)c([C@H](O)CNC(=O)CN)c1
Oc1c(Br)cc(CN(Cc2cc(Br)c(O)c(Br)c2)C2CCCCC2)cc1Br
COc1ccc(C(=O)N(Cc2ccc(N(C)C)cc2)C2CCS(=O)(=O)C2)cc1 (centres undefined)
CCC1=C(C(=O)OC)C(c2cc(OC)ccc2OC)C(C#N)=C(N)O1 (centres undefined)
COc1ccccc1NC(=O)CSc1nc2sc(C)c(C)c2c(=O)n1Cc1ccco1
O=C(c1ccncc1)N1CCC2(CCCN(C(c3ccccc3)c3ccccc3)C2)CC1
C=C(C)Cn1c(SCC(=O)NCc2ccco2)nc2sc3c(c2c1=O)CCC3
O=c1[nH]c(-c2ccccc2)c(-c2ccccc2)[nH]1
CCCC(=O)Nc1cc(OCC)c(NC(=O)NC2CCCCC2)cc1OCC
Cc1cccn2c(=O)c3cc(C(=O)N4COCC4(C)C)n(C)c3nc12
CC(Sc1nncs1)C(=O)NCc1ccc2c(c1)OCO2 (centres undefined)
O=C(NCCc1ccco1)c1nn(Cc2ccccc2)c(=O)c2ccccc12
Cn1c(SCC(=O)c2cccs2)nnc1-c1ccco1
CC12CCC(C(=O)N(CCC#N)CCC#N)(CC1=O)C2(C)C (centres undefined)
Cc1ccc(-c2noc(CN3CCN(Cc4ccccc4)CC3)n2)cc1
O=C(c1ccc([N+](=O)[O-])cc1)[C@@H](Br)[C@@H](Br)c1ccnc2ccccc12
CCc1ccc2oc(-c3ccc(N)cc3)nc2c1
COc1cccc(Cn2c(=O)c(C)nc3cnc(Oc4ccccc4)nc32)c1
O=S(=O)(NCCOc1cccc2cccnc12)c1ccc(F)cc1
c1ccc2sc(SCCSc3nc4ccccc4s3)nc2c1
O=C(c1cnccn1)N1CCC2(CCN(Cc3cc(C(F)(F)F)cc(C(F)(F)F)c3)CC2)CC1
COCCCn1c2nc3ccccc3nc2c2c(=O)n(Cc3ccc(Cl)cc3)c(C)nc21
CCn1c(COc2ccc(OC)cc2)nnc1SCC(=O)Nc1cc(OC)ccc1OC
S=c1[nH]nc(SCc2ccccc2Cl)c2[nH]cnc12
CC(C)CSC[C@@H]1O[C@H](n2cnc3c(N)nccc32)[C@H](O)[C@@H]1O
COc1cccc(-c2nc(Nc3ccncc3)c3ccccc3n2)c1
CCOCCOC(=O)C1=C(C)N(C)C(=O)NC1c1ccccc1F (centres undefined)
C=CCn1c(C)cc(C(=O)CN2C(=O)c3ccccc3C2=O)c1C
Cc1csc(NC(=O)CN2CCCCCC2)n1
C/C=C1\C(=O)C[C@@H]2[C@@H]3CCC4=CC(=O)CC[C@@]4(C)[C@H]3CC[C@@]12C
FC(F)(F)c1nnc2sc(-c3ccco3)nn12
Cc1cccc2cc(C#N)c(N3CCCC3)nc12
CCNc1ncc2ncc(=O)n(Cc3cccc(OC)c3)c2n1
Oc1ccc2ccccc2c1C=NCc1c(O)ccc2ccccc12
CC1(C)C(=O)C2(CCCCC2)C(=O)OC1c1cccs1 (centres undefined)
O=C(COc1cccc(-n2cnnn2)c1)NCCC1=CCCCC1
COc1ccc(C(c2nnnn2Cc2cccs2)N2CCN(c3ccccc3)CC2)cc1OC (centres undefined)
